The values that follow come from PubChem BioAssay (NCI).

This is part of a sample that, as a whole, favours compounds with a hit. Of some 83,000 tested, about 20% had one in any assay.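 The test compound was applied at a single concentration to cells in 96-well plates for 48 hours, and percent growth was recorded.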 Values without a mark were called inactive. The source made the active and inactive calls. The calls were made as follows: active = growth percent below 10; inactive = the rest.

Test systems include NCI-H23 lung; NCI-H322M lung; HOP-62 NSCLC; NCI-H460 lung; NCI-H522 lung; A549/ATCC NSCLC; 786-0 renal; COLO 205 colon; HOP-92 NSCLC.
Holding throughout (assay): NCI-60 one-dose screen, 48 h (100 = growth as untreated, 0 = no growth, -100 = all killed)
What all share (conditions): 10 µM unless noted

Turning to `O=[N+]([O-])c1ccc(N=Nc2c(NNc3ccc([N+](=O)[O-])cn3)cc(S(=O)(=O)O)c3ccccc23)nc1`, the growth in the experiment with NCI-H23 lung was 81.2%; in the experiment on NCI-H322M lung it was 60.8%; in the experiment with HOP-62 NSCLC, 85.5%; in the experiment on NCI-H460 lung, 63.7%; in the experiment with NCI-H522 lung it was 84.9%; in the experiment on A549/ATCC NSCLC, 89.2%. The growth is 109% in the experiment on 786-0 renal and 106% in the experiment on COLO 205 colon.
In the case of `COc1ccc(/C=C/C(=O)CCC(=O)O)cc1OC`, the growth in the experiment on NCI-H23 lung was 109%; with NCI-H322M lung, 97.4%; in the experiment with HOP-62 NSCLC, 91.4%; in the experiment on NCI-H460 lung it was 111%; with NCI-H522 lung, 93.2%; in the experiment with A549/ATCC NSCLC, 103%. Also, the growth is 95.3% in the experiment with 786-0 renal and 106% with COLO 205 colon.
Take `O=c1c2cc(Br)cc(Br)c2nc(-c2ccc(Cl)cc2)n1/N=C\c1ccccc1F`: the growth with NCI-H23 lung is 62.9%; in the experiment with NCI-H322M lung, 52.5%; with HOP-62 NSCLC, 27.4%; with NCI-H460 lung it was 39.1%; in the experiment with NCI-H522 lung it was 51.3%; in the experiment with A549/ATCC NSCLC, 57.1%. Besides, the growth was -34% (active) in the experiment with 786-0 renal and 66.3% with COLO 205 colon.
For the compound `COc1ccc(/C=C(\C#N)c2cc(OC)c(OC)c(OC)c2)cc1`, the growth is 1.46% (active) in the experiment with NCI-H23 lung; 42.8% in the experiment with NCI-H322M lung; 24.1% in the experiment with HOP-62 NSCLC; 7.57% (active) in the experiment with NCI-H460 lung; 5.56% (active) in the experiment on NCI-H522 lung; 20.8% in the experiment with A549/ATCC NSCLC. Further, the growth with 786-0 renal was 18.2%; with COLO 205 colon, -69.7% (active).
With `O=S(=O)(Cc1ccc(Cl)cc1Cl)c1ccc(Cl)cc1`, the growth in the experiment with NCI-H23 lung is 50.2%; in the experiment with NCI-H322M lung it was 50.3%; with HOP-62 NSCLC, 36.5%; in the experiment on NCI-H460 lung, 18.4%; in the experiment with NCI-H522 lung, -5.62% (active); in the experiment with A549/ATCC NSCLC, 30.7%. In addition, the growth was 30.2% with 786-0 renal and 8.87% (active) in the experiment on COLO 205 colon.
Regarding `Oc1c(C(Nc2cccc3ccccc23)c2ccccc2)ccc2cccnc12` (stereo unspecified), the growth is 41.8% with NCI-H23 lung; 37.2% in the experiment with NCI-H322M lung; 52.2% in the experiment with HOP-62 NSCLC; 5.7% (active) in the experiment on NCI-H460 lung; 16.1% with NCI-H522 lung; 33.6% in the experiment with A549/ATCC NSCLC. Further, the results for the growth with 786-0 renal and in the experiment on COLO 205 colon were -13.6% (active) and 38%, respectively.
Turning to `CC(=O)Cc1ccccn1`, the growth in the experiment with NCI-H23 lung is 104%; with NCI-H322M lung it was 110%; with HOP-62 NSCLC it was 108%; in the experiment on NCI-H460 lung it was 105%; with NCI-H522 lung it was 92.5%; in the experiment on A549/ATCC NSCLC it was 104%. Besides, the growth with 786-0 renal is 101%; in the experiment on COLO 205 colon, 133%.
As to `Oc1ccc(-c2nc3ccccc3s2)cc1CN(Cc1ccccn1)Cc1ccccn1`, the growth in the experiment on NCI-H23 lung was 17.5%; in the experiment with NCI-H322M lung it was 9.63% (active); with HOP-62 NSCLC it was 10.9%; in the experiment on NCI-H460 lung, 2.66% (active); in the experiment with NCI-H522 lung, -7.33% (active); in the experiment on A549/ATCC NSCLC, 2.38% (active). The results for the growth in the experiment on 786-0 renal and in the experiment with COLO 205 colon were -3.75% (active) and 16%, respectively.
For `CCN(CC)CCNC(=O)C(F)(F)C(F)(F)C(F)(F)F`, the growth in the experiment on NCI-H23 lung is 114%; in the experiment with NCI-H322M lung, 114%; in the experiment with HOP-62 NSCLC, 95.6%; with NCI-H460 lung, 111%; in the experiment with NCI-H522 lung, 110%; with A549/ATCC NSCLC, 104%. Moreover, the growth in the experiment with 786-0 renal is 87.2%; with COLO 205 colon it was 102%.
`O=C(O)c1cc2cc(OCc3ccccc3)ccc2[nH]1`: the growth with NCI-H23 lung is 103%; in the experiment with NCI-H322M lung it was 99%; with HOP-62 NSCLC it was 93.8%; in the experiment with NCI-H460 lung it was 98.4%; in the experiment on NCI-H522 lung, 90.3%; with A549/ATCC NSCLC it was 90.9%. Also, the growth in the experiment on 786-0 renal was 115%; in the experiment on COLO 205 colon, 93.7%.
On to `O=C(CC(=O)c1ccccc1F)Nc1ccc([N+](=O)[O-])cc1`, for which the growth in the experiment on NCI-H23 lung was 105%; in the experiment with NCI-H322M lung, 91.5%; in the experiment with HOP-62 NSCLC it was 114%; with NCI-H460 lung, 104%; with HOP-92 NSCLC, 79.6%; with 786-0 renal, 101%. Also, the growth in the experiment on COLO 205 colon is 105%.
In the case of `O=C1/C(=C/c2ccccc2)SC(=Nc2ccccc2)N1Nc1ccccc1`, the growth in the experiment with NCI-H23 lung was 13.8%; in the experiment on NCI-H322M lung, 26.9%; in the experiment with HOP-62 NSCLC it was 39.4%; in the experiment on NCI-H460 lung, -25.2% (active); with NCI-H522 lung, -5.53% (active); in the experiment on A549/ATCC NSCLC, 15.5%. Besides, the growth in the experiment with 786-0 renal was -31.4% (active); with COLO 205 colon it was 0.201% (active).
Take `FC(F)(F)c1nn[nH]n1`: the growth in the experiment with NCI-H23 lung is 96.6%; in the experiment with NCI-H322M lung, 111%; with HOP-62 NSCLC, 125%; in the experiment on NCI-H460 lung, 117%; with NCI-H522 lung it was 102%; with A549/ATCC NSCLC, 94.1%. In addition, the figures for the growth in the experiment on 786-0 renal and with COLO 205 colon were 107% and 122%, respectively.
On to `CCc1onc(-c2ccc(OC)cc2)c1-c1ccccc1OCCN(CC)CC`, for which the growth was 85.4% in the experiment with NCI-H23 lung; 76.6% in the experiment on NCI-H322M lung; 90.4% in the experiment on HOP-62 NSCLC; 98.7% with NCI-H460 lung; 88.5% in the experiment with NCI-H522 lung; 101% in the experiment on A549/ATCC NSCLC. Moreover, the growth in the experiment with 786-0 renal was 75.9%; in the experiment on COLO 205 colon, 67%.
Regarding `Nc1nc(N)c2cc(NCc3ccc(Cl)c(Cl)c3)ccc2n1`, the growth with NCI-H23 lung is -88% (active); in the experiment with NCI-H322M lung, -79% (active); with HOP-62 NSCLC, -85.6% (active); in the experiment with NCI-H460 lung, -75.7% (active); in the experiment with NCI-H522 lung it was -69.8% (active); in the experiment with A549/ATCC NSCLC it was -90.2% (active). Besides, the growth in the experiment with 786-0 renal was -89.7% (active); with COLO 205 colon, -90.7% (active).
In the case of `O=C(NNC(=O)c1cccc(Cl)c1)c1ccccc1`, the growth in the experiment on NCI-H23 lung is 108%; in the experiment on NCI-H322M lung, 107%; with HOP-62 NSCLC, 109%; with NCI-H460 lung it was 106%; with NCI-H522 lung it was 111%; in the experiment with A549/ATCC NSCLC, 97.6%. Besides, the growth is 102% in the experiment on 786-0 renal and 116% with COLO 205 colon.
Take `Cc1ccc(Nc2cccc3ccccc23)cc1`: the growth is 83.6% in the experiment on NCI-H23 lung; 82.8% with NCI-H322M lung; 91.9% with HOP-62 NSCLC; 103% in the experiment on NCI-H460 lung; 68.4% in the experiment with NCI-H522 lung; 90.5% in the experiment on A549/ATCC NSCLC. The figures for the growth in the experiment on 786-0 renal and in the experiment on COLO 205 colon were 88.9% and 101%, respectively.
Regarding `CCOC(=O)c1ccc(NC(=O)CSC(N)=O)cc1`, the growth was 95.8% in the experiment on NCI-H23 lung; 112% in the experiment on NCI-H322M lung; 113% in the experiment on HOP-62 NSCLC; 101% with NCI-H460 lung; 72.8% with NCI-H522 lung; 98% in the experiment with A549/ATCC NSCLC. Moreover, the growth is 86.6% in the experiment with 786-0 renal and 98.3% in the experiment on COLO 205 colon.
In the case of `CNCCCn1c2c(c3ccc(Cl)cc3c1=O)C(=O)c1cc(OC)cnc1-2`, the growth with NCI-H23 lung is 34%; in the experiment on NCI-H322M lung, 61.8%; with HOP-62 NSCLC it was 17.6%; with NCI-H460 lung it was -77.3% (active); in the experiment on NCI-H522 lung it was 10.1%; in the experiment with A549/ATCC NSCLC, -88.5% (active). Besides, the growth in the experiment on 786-0 renal was -85.1% (active); in the experiment with COLO 205 colon it was 51.9%.
